This note sets out measurements from PubChem BioAssay AID588489 (Sanford-Burnham Center for Chemical Genomics, 2011).

The whole screen tested about 360,000 compounds, of which about 1,300 (0.36%) were called active. For the sample, actives were picked, then their nearest neighbours and some compounds at random. Values without a mark were called inactive. Rule as the data show it: active = inhibition above about 35% (passing the limit was not always enough); inactive = the rest.

Polyadenylate-binding protein 1 (Homo sapiens), sequence (P11940 whole entry, looked up): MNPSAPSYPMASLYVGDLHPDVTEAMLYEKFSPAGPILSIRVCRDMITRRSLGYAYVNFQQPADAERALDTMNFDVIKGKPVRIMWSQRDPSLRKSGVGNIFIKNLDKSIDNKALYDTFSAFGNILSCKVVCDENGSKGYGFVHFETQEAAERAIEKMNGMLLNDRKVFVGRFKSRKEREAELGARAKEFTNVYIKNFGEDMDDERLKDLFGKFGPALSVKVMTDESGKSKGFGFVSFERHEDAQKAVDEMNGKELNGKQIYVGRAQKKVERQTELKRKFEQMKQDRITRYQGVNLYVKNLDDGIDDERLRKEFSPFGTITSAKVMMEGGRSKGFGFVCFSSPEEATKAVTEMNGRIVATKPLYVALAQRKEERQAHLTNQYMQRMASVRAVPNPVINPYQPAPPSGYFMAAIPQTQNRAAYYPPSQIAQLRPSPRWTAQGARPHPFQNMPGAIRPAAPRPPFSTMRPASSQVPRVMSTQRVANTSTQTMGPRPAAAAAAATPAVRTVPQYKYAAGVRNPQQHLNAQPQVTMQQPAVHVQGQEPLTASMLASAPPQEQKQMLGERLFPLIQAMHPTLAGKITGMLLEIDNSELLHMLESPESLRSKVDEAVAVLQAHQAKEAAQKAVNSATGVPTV

The assay concerns the target Polyadenylate-binding protein 1 (Homo sapiens) (UniProt P11940). As to the kind of experiment: PAM2 peptide displacement from PABP1 MLLE – biochemical, fluorescence polarization, FITC-PAM2, GST-MLLE, primary screen (AID 588489).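 Also: plate controls were DMSO wells with GST-MLLE for no effect and wells lacking GST-MLLE protein for full effect.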 Conditions: at 20 µM, stronger effect = higher value. In general terms: Polarisation of emitted light reports the rotation of a fluorescent probe.
Consider `COc1cccc(-n2c(=S)sc3c(=O)n(-c4ccccc4OC)c(SCC4OCCO4)nc32)c1`, for which the inhibition (as a rule, the change of the read-out against control, counted positive when it falls) was -1.94%. Regarding `O=C(Cc1ccc(F)cc1)N1CCN=C1SCc1cccc([N+](=O)[O-])c1`, the inhibition was -6.14%.

Regarding `COc1ccccc1-n1c(SCC(=O)Nc2ccc(Cl)cc2)nc(O)c(Cc2ccccc2)c1=O`, the inhibition was 18.6%. The result for `COC(=O)C1=C(Nc2ccc(C)cc2)C=C(C)C(C(=O)OC)C1c1ccc(F)cc1` (stereo unspecified) reads -12%. For the molecule `Cc1ccc(C)c(S(=O)(=O)N2CCCOC2CNC(=O)C(=O)NC2CCCCC2)c1` (stereo unspecified), the inhibition was -1.96%. The result for `O=C1CSC(c2cccc(F)c2)N1c1ccc(O)cc1` (stereo unspecified) reads 1.39%.

Regarding `O=C1c2ccccc2C2=Nc3ccccc3SC(c3ccccc3F)C12` (stereo unspecified), the inhibition is -2.44%. To `Cc1cc(C)c2c(-n3cccc3)c(C(=O)NNS(=O)(=O)c3ccc(F)cc3)sc2n1` belongs -3.3%; to `O=C(c1ccc(N2CCOCC2)c([N+](=O)[O-])c1)N1CCN(S(=O)(=O)c2cccs2)CC1`, -8.8%; to `O=C(CC1CCCCC1)NCc1ccco1`, 2.87%. To `O=S(=O)([N-]c1nc2ccccc2nc1-[n+]1ccc(Cc2ccccc2)cc1)c1ccc(Br)s1` belongs 43.3% (active); to `CCOC(=O)CN1C(=O)C(O)(CC(=O)c2ccccn2)c2ccccc21` (stereo unspecified), 11.1%; to `Cc1cccc(-n2c(N)c(C(=O)N3CCN(C)CC3)sc2=S)c1`, 3.33%. Regarding `CC(=O)Nc1cc(-c2ccccc2N(C)C)cn2c(-c3ccc(F)c(Cl)c3)cnc12`, the inhibition is 48.4% (active).

On to `COC(=O)C1=CN(c2ccc(F)c(F)c2)C=C(C(=O)OC)C1c1ccc([N+](=O)[O-])cc1`, for which the inhibition is 9.34%. In the case of `COc1cccc(Nc2ncccc2C(=O)O)c1`, the inhibition was 8.54%.

For the molecule `CCc1nc2cccnc2n1-c1ccc(C(=O)O)cc1`, the inhibition is 58.3% (active). As for `COc1ccc(C(c2nnnn2C2CCCC2)N2CCN(C/C=C/c3ccccc3)CC2)cc1` (stereo unspecified), the inhibition was 9.42%. Turning to `OC(c1ccc(Cl)cc1)C(CN1CCOCC1)c1ccccc1` (stereo unspecified), the inhibition was -5.53%. The result for `O=C(CN1CCOCC1)Nc1c(-c2ccccc2)c2cc(Br)ccc2[nH]c1=O` reads 7.03%; that for `COc1ccccc1/C=C1\SC(=O)N(CCC(=O)N(C)C2CCS(=O)(=O)C2)C1=O` (stereo unspecified), 15.8%; that for `O=C(O)c1cscn1`, -3.08%.

In the case of `COc1ccc(C(=O)N2CCN(c3ccc(C(C)=O)cc3F)CC2)cc1S(=O)(=O)NC1CC1`, the inhibition is 0.55%. The result for `O=C(Nc1cc(S(=O)(=O)Nc2ccc(Cl)cc2)ccc1O)c1ccc(F)cc1F` reads -7.73%; that for `O=C(CC12CC3CC(CC(C3)C1)C2)Nc1ccc2c(c1)COC2=O`, 10.3%. For `O=C(CN1C(=O)COc2ccc(Cl)cc21)N1CCOCC1`, the inhibition was 8.9%.

As to `CC[N+]1(CC)CC2=Cc3ccccc3CC2C1` (stereo unspecified), the inhibition is -5.91%. `O=C(NCCC1CCCCN1S(=O)(=O)c1ccccc1)C(=O)NCC1CCCO1` (stereo unspecified): the inhibition was 1.52%.

Regarding `Cc1cc2cc(CNC(=O)c3ccc(S(=O)(=O)N4CCOCC4)cc3)ccc2[nH]1`, the inhibition is 45.1% (active). The result for `CC1=NOC(=O)/C1=C\c1ccccc1` reads 25.2%.

On to `CCCCCC1CCC(c2nnc(SCC(C)=O)o2)CC1` (stereo unspecified), for which the inhibition is -9.06%.

In the case of `O=C(CSc1ccsc1[N+](=O)[O-])N1CCCCC1`, the inhibition is -4.37%. To `Cc1ccc(C2SCC(=O)N2c2ccccc2)cc1` (stereo unspecified) belongs 48.1% (active); to `COc1ccccc1-c1cc(NC(C)=O)c2ncc(-c3ccc(F)cc3)n2c1`, -10.4%; to `O=C(CCC(=O)OCc1cccc(C(=O)Oc2ccccc2)c1)Nc1cccc2ccccc12`, 9.55%. As to `O=C(CSC1=Nc2ccccc2C2=NC(CC(=O)NCc3ccco3)C(=O)N12)NCc1ccco1` (stereo unspecified), the inhibition is 38.7% (active). To `O=C(C(Cl)Cl)N1CCN(c2ccccn2)CC1` belongs -10.9%; to `CCN(CC(=O)Nc1ccc(NC(C)=O)cc1)C(=O)CSC(=S)N1CCCC1`, 5.05%. Consider `Cc1ccc(C2CCN(C(=S)Nc3cccc(Cl)c3)C2)cc1` (stereo unspecified), for which the inhibition was -122%. Regarding `NNC(=O)CNC(c1ccccc1)c1cc(Cl)ccc1NC(=O)c1ccccc1` (stereo unspecified), the inhibition was -2.37%. In the case of `CCOC(=O)c1c(NC(=O)C(C)Sc2c[nH]c3ccccc23)sc2c1CCC2` (stereo unspecified), the inhibition is 2.56%. The result for `CCOc1ccc(NC(=O)CN(C)C(=O)Cc2sc(C)nc2-c2ccc(F)cc2)cc1OCC` reads -16.1%; that for `COc1ccc(-c2cc(C3CCN(c4ncccc4[N+](=O)[O-])CC3)[nH]n2)cc1`, 6.76%. The result for `CC(C)N(C(=O)Cn1cc(SCC(=O)N2CCCC2)c2ccccc21)C(C)C` reads -0.1%. To `CCN(CC)C(=O)COc1coc(CN2CCN(Cc3ccccc3)CC2)cc1=O` belongs 9.67%; to `CC1CCCC(C)N1C(=O)CN1CCN(c2nc(-c3ccc(F)cc3)cs2)CC1` (stereo unspecified), -7.72%; to `CC12CCC(C(=O)N3CCN(c4ncccn4)CC3)(c3nc4ccccc4nc31)C2(C)C` (stereo unspecified), 14.9%. For the molecule `COCCOC(=O)c1sc(=S)n(CCOC)c1N`, the inhibition was 49.3% (active).

Turning to `COCCN(C(=O)c1ccccc1F)c1c(N)n(Cc2ccccc2)c(=O)[nH]c1=O`, the inhibition is -9.82%.

Turning to `Cc1[nH]c(N)nc(=S)c1CCCNc1ccccc1`, the inhibition is 40.1% (active).

On to `CCCCOc1ccc(C(=O)NCC(=O)OCC(=O)N2CCN(S(=O)(=O)c3ccc(C)cc3C)CC2)cc1`, for which the inhibition is -5.79%. The result for `COC(=O)c1ccc(CNC(=O)c2ccc(S(=O)(=O)N3CCCCCC3)cc2)cc1` reads -6.55%.

With `Cc1ccccc1NC(=O)CSC1=NCCN1`, the inhibition is 16%. The result for `COc1ccc(NS(=O)(=O)c2ccc(C)c(C(=O)NNC(=O)c3csc(N4CCOCC4)n3)c2)cc1` reads -13.1%; that for `COc1ccc(C)cc1NC(=S)N1CCOCC1`, -27.2%. As for `Cc1cccc(NC(=S)Nc2ccc(Cl)c(Cl)c2)c1`, the inhibition is 37.8% (active).

Take `CCOCc1nnc(NC(=O)CCC2CCCCC2)s1`: the inhibition was -2.53%. `Cc1ccc(CNC(=O)C2CCN(S(=O)(=O)c3ccc4nc5c(c(C(=O)O)c4c3)CC(C)CC5)CC2)cc1` (stereo unspecified): the inhibition is -3.02%.

With `COc1ccc(N/N=C2/CCCCC2=O)cc1`, the inhibition was 44.5% (active). In the case of `O=C(NCc1cn2ccsc2n1)Nc1cccc(Cl)c1`, the inhibition was -5.66%. Regarding `COC(=O)c1c(C)oc2ccc(N(C(=O)Oc3ccccc3)S(=O)(=O)c3ccccc3)cc12`, the inhibition was 9.28%. The result for `CC(C)N(Cc1nnc(-c2ccccc2Br)o1)C(=O)c1cc(Cl)nc2ccccc12` reads -1.33%; that for `Cc1ccccc1NC(=O)CSC(=O)c1ccccc1`, 44.4% (active); that for `NC(CSC12CC3CC(CC(C3)C1)C2)C(=O)O` (stereo unspecified), 11.7%. To `CN(C)CCCNC(=S)N1CCN(c2nc(-c3ccccc3)cs2)CC1` belongs -128%; to `COC(=O)C1=C(C(=O)OC)C(c2cc([N+](=O)[O-])ccc2O)c2sc(=O)[nH]c2S1` (stereo unspecified), 40.3% (active); to `CCOc1ccccc1NC(=S)NC(=O)CCc1ccccc1`, 17.8%. The result for `FC(F)(F)C1CCCN(c2nsc3ccccc23)C1` (stereo unspecified) reads 33.5%; that for `COCCn1c(N)c(N(Cc2ccccc2)C(=O)C2CCCCC2)c(=O)[nH]c1=O`, -2.43%; that for `COc1ccc(-c2nc(CS(=O)CC(=O)NCc3ccccc3)c(C)o2)cc1OC` (stereo unspecified), 19.8%. Regarding `COc1c(F)c(F)c(-c2csc(N)n2)c(F)c1F`, the inhibition is 41% (active). Turning to `CCn1ncc(C2=NOC(C(=O)Nc3ccccc3C(=O)OC)C2)c1C` (stereo unspecified), the inhibition was 10.5%. Consider `COc1cccc(C2SCC(=O)N2c2cccc(C)c2)c1OC` (stereo unspecified), for which the inhibition was 20.4%. The result for `O=C(CSC(=S)N1CCCCC1)c1c(F)cccc1F` reads -3.59%; that for `CNc1nccc(-c2ccc(Cl)cc2)c1C#N`, 11.5%. To `Cc1ccc(NC(=S)Nc2ccc(F)cc2)cc1` belongs 37.8% (active); to `O=C1c2cccc(OCC(=O)N3N=C(c4cccs4)CC3c3ccc(F)cc3)c2CCN1Cc1ccccc1` (stereo unspecified), 0.32%. As for `O=C1CCC(=O)N(c2ccccc2)N1`, the inhibition is 3.9%.

For `COc1ccc(NC(=O)c2c(C)oc3c2CCCC3)cc1`, the inhibition was 6.57%. The result for `COc1ccc(C(CNCC(=O)Nc2ccccc2F)N(C)C)cc1` (stereo unspecified) reads 4.22%. In the case of `C=C1c2cccc(OC)c2O[C@H](C(=O)OCC)[C@@H]1CCCCCC`, the inhibition was -73.6%. Regarding `COc1ccc(Nc2cc(Cl)ccc2C(=O)O)cn1`, the inhibition is 41.8% (active). The result for `CCOC(=O)C1=C(CSc2nnnn2C)N(C)C(=O)NC1c1ccccc1` (stereo unspecified) reads -3.23%; that for `O=S(=O)(Oc1ccccc1C(=S)N1CCOCC1)c1ccc(Cl)cc1`, 44.5% (active); that for `CC1(C(=O)Nc2cccc3cccnc23)CCN1C(=O)CCC1CCCC1` (stereo unspecified), -9.79%. To `CC(C)(C)OC(=O)N/N=C/c1ccc(C(=O)O)cc1` belongs -10.6%; to `Oc1ccc2ccccc2c1N=Nc1nccs1`, 55.3% (active); to `O=C1[C@@H](c2ccccc2)[C@@H](c2ccccc2)N1c1cccnc1`, -0.26%. To `O=C(Cn1cnc2c(OCc3ccccc3)ncnc21)NCc1nc2ccccc2[nH]1` belongs 6.52%.

Turning to `CC1(C)C2CC=C(/C=N/NC(=O)c3ccc(Cl)cc3)C1C2` (stereo unspecified), the inhibition was 10.7%. `CCC(=O)N1CCC(C)(C(=O)Nc2cc(OC)c(OC)c(OC)c2)C1` (stereo unspecified): the inhibition is 4.71%. To `O=C1N=C2SCCN2/C1=C\c1c(Cl)cccc1Cl` belongs 38.4% (active); to `C#CCOc1ccc(/C=C2/C(=O)ON=C2C)cc1OCC`, 26.6%.

Take `COc1ccc(Cl)cc1-n1c(=S)sc2c(=O)n(-c3ccc(F)cc3)c(SCC(=O)O)nc21`: the inhibition was 43.8% (active). To `COCCn1c(N)c(NCc2ccccc2)c(=O)[nH]c1=O` belongs 44.1% (active). As to `Cc1ccc(S(=O)(=O)NNC(=O)Nc2cccc3ccccc23)cc1`, the inhibition is 3.51%.
